According to the supplement of paper PMC13380429:
Counter-ions that a name gives are not always drawn.

Tested on: Vero E6 infected with SARS-CoV-2
Assay: inhibition of SARS-CoV-2 cytopathic effect; higher = more antiviral protection, active = above 15
Conditions: 48 h

Measured: inhibition of SARS-CoV-2 cytopathic effect

CCCCOc1ccc(C(=O)Nc2ccc(F)cc2F)cc1
inactive: 1 nM -1.89% | 8.33 nM 2.63% | 100 nM -3.66% | 833.33 nM -1.37% | 10000 nM -1.07%

Oc1cccc(-c2nc(N3CCOCC3)c3oc4ncccc4c3n2)c1
inactive: 1 nM -0.17% | 8.33 nM 0.46% | 100 nM -0.59% | 833.33 nM -6.22% | 10000 nM -7.96%

Cc1cccc(NC(=O)N[C@@H]2N=C(c3ccccc3)c3ccccc3N(C)C2=O)c1
inactive: 1 nM -0.47% | 8.33 nM 1.7% | 100 nM 0.28% | 833.33 nM 0.31% | 10000 nM 0.03%

COC(=O)Nc1ccc(-c2nc(N3CCOCC3)c3cnn(C4CCN(C(=O)OC)CC4)c3n2)cc1
inactive: 1 nM 1.39% | 8.33 nM 1.76% | 100 nM 4.01% | 833.33 nM 0.99% | 10000 nM 2.63%

CN1CCC[C@@H]1CCO[C@](C)(c1ccccc1)c1ccc(Cl)cc1 [clemastine]
inactive: 1 nM 3.3% | 8.33 nM 4.37% | 100 nM 2.07% | 833.33 nM 0.78% | 10000 nM 0.68%

CN(C)CCC(c1ccc(Br)cc1)c1ccccn1 (stereo not given) [brompheniramine]
inactive: 1 nM 4.45% | 8.33 nM 3.77% | 100 nM -3.1% | 833.33 nM -0.09% | 10000 nM -4.65%

O=C1CC2(CCCC2)CC(=O)N1CCNC[C@H]1COc2ccccc2O1
inactive: 1 nM -0.99% | 8.33 nM -2.08% | 100 nM -0.87% | 833.33 nM 0.95% | 10000 nM -2.14%

Cc1noc(C)c1-c1ccc(-c2cc(C(N)=O)c(NC(N)=O)s2)c(O[C@H]2CCNC2)c1
inactive: 1 nM 1.7% | 8.33 nM 2.12% | 100 nM 2.46% | 833.33 nM -12.1% | 10000 nM 2.19%

O=C(/C=C/c1c(C(=O)O)[nH]c2cc(Cl)cc(Cl)c12)Nc1ccccc1 [gavestinel]
inactive: 1 nM -3.94% | 8.33 nM -3.2% | 100 nM -2.69% | 833.33 nM -2.17% | 10000 nM -3.95%

CO/N=C(\C(=O)N[C@@H]1C(=O)N2C(C(=O)O)=C(Cn3ccc(=N)n3CCO)CS[C@H]12)c1csc(N)n1 [Cefoselis sulfate]
inactive: 1 nM 0.33% | 8.33 nM -3.45% | 100 nM -1.18% | 833.33 nM -1.56% | 10000 nM 1.21%

CCN(CC)CCOC(=O)c1ccc(N)cc1 [procaine]
inactive: 1 nM -1.32% | 8.33 nM -0.89% | 100 nM -0.82% | 833.33 nM -1.72% | 10000 nM -0.17%

Cc1ccc(C(=O)c2ccc(CC(=O)O)n2C)cc1 [tolmetin]
inactive: 1 nM -2.48% | 8.33 nM -1.62% | 100 nM -1.05% | 833.33 nM -0.39% | 10000 nM 0.75%

Cc1cn2nc([C@@H]3CCCCN3C(=O)c3cc(Cl)ccc3NS(C)(=O)=O)cc2nc1N1CC[C@H](N)C1 [presatovir]
inactive: 1 nM 2.31% | 8.33 nM 0.48% | 100 nM -1.98% | 833.33 nM -1.96% | 10000 nM -4.09%

O=C(O)C(Cc1ccccc1[N+](=O)[O-])=NNc1nc(-c2ccc(Cl)c(Cl)c2)cs1
inactive: 1 nM 4.49% | 8.33 nM -0.65% | 100 nM -1.01% | 833.33 nM 3.78% | 10000 nM 0.02%

CCN(Cc1ccncc1)C(=O)C(CO)c1ccccc1 (stereo not given) [tropicamide]
inactive: 1 nM 2.76% | 8.33 nM 4.91% | 100 nM 3.33% | 833.33 nM 3.81% | 10000 nM -2.47%

C/C(=C\C(=O)Nc1ccccc1C(=O)O)c1ccc2ccccc2c1
inactive: 1 nM 3.55% | 8.33 nM 3.85% | 100 nM 1.03% | 833.33 nM 1.37% | 10000 nM -2.89%

N[C@@H](C[C@@H](F)C(=O)O)C(=O)O
inactive: 1 nM 0.4% | 8.33 nM 1.43% | 100 nM 2.09% | 833.33 nM -2.92% | 10000 nM -1.49%

Cc1oc(=O)oc1COC(=O)C1=C([C@H]2CCCO2)S[C@@H]2[C@@H]([C@@H](C)O)C(=O)N12 [faropenem-medoxomil]
inactive: 1 nM 2.73% | 8.33 nM -1.09% | 100 nM -0.59% | 833.33 nM 2.96% | 10000 nM 1.04%

CO[C@H]1/C=C/O[C@@]2(C)Oc3c(C)c(O)c4c(O)c(c(/C=N/N5CCN(C6CCCC6)CC5)c(O)c4c3C2=O)NC(=O)/C(C)=C\C=C\[C@H](C)[C@H](O)[C@@H](C)[C@@H](O)[C@@H](C)[C@H](OC(C)=O)[C@@H]1C [rifapentine]
inactive: 1 nM -8.98% | 8.33 nM -0.78% | 100 nM -1.42% | 833.33 nM 1.06% | 10000 nM 1.47%

O=C1C2CCN(CC2)C1(CO)CO
inactive: 1 nM -0.42% | 8.33 nM 1.99% | 100 nM 3.09% | 833.33 nM 2.96% | 10000 nM 5.06%

CCn1c(=O)/c(=C2\Sc3ccccc3N2C)s/c1=C\c1cccc[n+]1CC
inactive: 1 nM -0.41% | 8.33 nM 2.22% | 100 nM -0.82% | 833.33 nM -0.9% | 10000 nM -6.25%

CN1C(=O)CC[C@H]1c1cccnc1 [cotinine]
inactive: 1 nM -0.33% | 8.33 nM -1.5% | 100 nM -0.09% | 833.33 nM 0.39% | 10000 nM 0.17%

C=C1C(=O)O[C@@H]2[C@H]3O[C@]3(C)CC/C=C(\C)CC[C@@H]12 [parthenolide-(alternate-stereo)]
inactive: 1 nM 0.91% | 8.33 nM -1.19% | 100 nM -2.99% | 833.33 nM 2.8%
active: 10000 nM 23.8%

CCCN(CCC)C(=O)Cc1c(-c2ccc(Cl)cc2)nc2ccc(Cl)cn12 [alpidem]
inactive: 1 nM -5.3% | 8.33 nM -6.64% | 100 nM -7.76% | 833.33 nM -6.87% | 10000 nM -3.74%

C[C@@]1(O)[C@H](O)[C@@H](CO)O[C@H]1n1ccc(N)nc1=O
inactive: 1 nM 5.4% | 8.33 nM -1.76% | 100 nM -3.15% | 833.33 nM -5.49% | 10000 nM -2.07%

CC(C)(C)CCN1C[C@@H]2[C@@H](CNC(=O)c3cc(Cl)cc(Cl)c3)[C@@H]2C1
inactive: 1 nM 2.47% | 8.33 nM 2.05% | 100 nM 1.76% | 833.33 nM 2.2% | 10000 nM -10.4%

OCC(Br)(Br)Br [tribromoethanol]
inactive: 1 nM 3.45% | 8.33 nM 0.33% | 100 nM 2.81% | 833.33 nM 4.01% | 10000 nM 1.49%

COc1cc(C[C@@H]2NCCc3cc(O)c(O)cc32)cc(OC)c1OC [trimethoquinol]
inactive: 1 nM 0.9% | 8.33 nM 0.73% | 100 nM 1.88% | 833.33 nM 0.62% | 10000 nM -5.45%

CC(C)Cc1ccc(C(C)C(=O)NO)cc1 (stereo not given) [ibuproxam]
inactive: 1 nM 1.38% | 8.33 nM 1.54% | 100 nM 0.99% | 833.33 nM 2.87% | 10000 nM 1.73%

CCC(=O)O[C@@](Cc1ccccc1)(c1ccccc1)[C@@H](C)CN(C)C [levopropoxyphene]
inactive: 1 nM 7.6% | 8.33 nM 2.53% | 100 nM 1.97% | 833.33 nM 0.91% | 10000 nM -3.41%

COCCNC(=O)COc1ccc(OCCNC[C@H](O)COc2ccccc2)cc1
inactive: 1 nM 0.49% | 8.33 nM 1.84% | 100 nM -1.53% | 833.33 nM -1.02% | 10000 nM -6.62%

CCCN(CCC)[C@H]1CCc2ccc(O)cc2C1 [7-hydroxy-DPAT]
inactive: 1 nM 0.73% | 8.33 nM 2.39% | 100 nM 0.54% | 833.33 nM -0.29% | 10000 nM 0.48%

COc1cc(OC)c(OC)cc1C=O [asaraldehyde]
inactive: 1 nM -1.46% | 8.33 nM -1.92% | 100 nM -1.24% | 833.33 nM -1.97% | 10000 nM 0.07%

Nc1nc(Cl)nc2c1ncn2[C@@H]1O[C@H](CO)[C@@H](O)[C@H]1O [2-chloroadenosine]
inactive: 1 nM 1.66% | 8.33 nM 0.54% | 100 nM -0.34% | 833.33 nM -0.32% | 10000 nM -2.2%

CCOC(=O)[C@H](CCc1ccccc1)N[C@@H](C)C(=O)N1[C@H](C(=O)O)C[C@H]2CCCC[C@@H]21 [trandolapril]
inactive: 1 nM -1.1% | 8.33 nM -1.62% | 100 nM -0.26% | 833.33 nM -0.12% | 10000 nM 1.62%

CCCCCCOc1nsnc1C1=CCCN(C)C1 [xanomeline]
inactive: 1 nM 0.86% | 8.33 nM -0.07% | 100 nM -1.23% | 833.33 nM -1.94% | 10000 nM -0.8%

COc1ncc(-c2ccc3c(Nc4cc(Oc5cc(F)cc(F)c5)cc(C(=O)O)c4)c(S(=O)(=O)NC4CC4)cnc3c2)c(OC)n1
inactive: 1 nM 0.82% | 8.33 nM 2.2% | 100 nM 0.69% | 833.33 nM 2.71% | 10000 nM 1.3%

CCOC(=O)[C@H](Cc1ccccc1)NC(=O)c1cc(Cl)c(OCCN2CCN(C)CC2)c(Cl)c1O
inactive: 1 nM -1.93% | 8.33 nM 1.91% | 100 nM 0.81% | 833.33 nM -1.07% | 10000 nM 2.79%

O=C(NC(=O)c1c(F)cccc1F)Nc1cc(Cl)c(OC(F)(F)C(F)C(F)(F)F)cc1Cl (stereo not given) [lufenuron]
inactive: 1 nM 1.67% | 8.33 nM 2.18% | 100 nM -1.16% | 833.33 nM 2.95% | 10000 nM 1.2%

CN(C)C(=O)Oc1cccc([N+](C)(C)C)c1 [neostigmine]
inactive: 1 nM 1.41% | 8.33 nM 0.51% | 100 nM 0.73% | 833.33 nM -1.4% | 10000 nM -0.84%
